Screening data: PubChem, several laboratories
Only some compounds are listed: those with a hit (about 2.2% of all), similar ones and a draw of the others.
PLCg1 inh: blocks human PLC-gamma1 enzyme activity; purified PLC-gamma1, fluorogenic substrate, fluorescence; inhibition, % at 12.2 µM; actives 0.84% (n = 370,000); AID 720700; in the data active = inhibition above about 9.5%
PLCb3 inh: inhibitors of human phospholipase C beta3; Q01970; Purified PLC-beta3, fluorogenic substrate, fluorescence; actives 0.18% (n = 370,000); inhibition, % at 12.2 µM; in the data active = inhibition above about 11%;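 note: 0% = median of compound wells on plate and 100% = full blocker control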
FAS-TE inh: inhibitors of human fatty acid synthase thioesterase domain | P49327 | recombinant FAS-TE, OMFH fluorogenic substrate, fluorescence endpoint | inhibition, % at 15 µM | actives 0.67% (n = 360,000);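 active = compounds whose normalised, plate-corrected inhibition of enzyme fluorescence in the single-dose primary screen is 50% or more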;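 note: 0% = DMSO with enzyme and 100% = substrate without enzyme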
Cardio protect: modulators protecting cardiomyocytes from myocardial damage. AID 588492. H9c2 cardiomyocytes, H2O2 injury protection, ATPLite, 2 h. actives 0.63% (n = 360,000). protection from H2O2 cell death, % at 20 µM;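 active = compounds giving at least 50% protection of heart cells from peroxide-induced death in the single-dose screen, raw or plate-pattern-corrected value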;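 note: 0% = DMSO wells with peroxide and 100% = DMSO wells without peroxide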
FAS-TE conf: confirmation of human fatty acid synthase thioesterase inhibitors. shares compounds with FAS-TE inh. recombinant FAS-TE, OMFH fluorogenic substrate, fluorescence. inhibition, % at 15 µM. actives 45% (n = 2,300). AID 624325;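 active = compounds inhibiting the enzyme by at least 50% at 15 µM in any one of the replicates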;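 note: 0% = enzyme with DMSO only and 100% = wells lacking enzyme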
Starred values were filed as active, the others as inactive; / = not tested or not shown.

SMILES	PLCg1 inh	PLCb3 inh	FAS-TE inh	Cardio protect	FAS-TE conf
CC(C)[C@H](NC(=O)OC(C)(C)C)c1nnc(S(=O)(=O)Cc2c(F)cccc2Cl)o1	-1	3	83*	-23	82*
O=C(NNC(=O)c1ccco1)c1ccc(NS(=O)(=O)c2cccs2)cc1	2	-6	-7	4	/
CCC(CO)n1c(SCc2cc([N+](=O)[O-])cc3c2OCOC3)nc2ccccc2c1=O (stereo unspecified)	6	4	54*	7	16
CC(O)CNc1nc2sc3c(c2c(=O)n1CCc1ccccc1)CCCCC3 (stereo unspecified)	-2	-1	47	16	/
O=C(Cn1c(=O)c2sccc2n(Cc2ccc([N+](=O)[O-])cc2)c1=O)NCCc1ccccc1	5	5	75*	1	76*
COc1ccc(/C=C/C(=O)c2ccc3c(c2)OCCO3)cc1[N+](=O)[O-]	2	3	-2	-9	/
O=S(=O)(c1ccc(SCCO)nc1)N1CCOCC1	0	2	-9	4	/
CCC[C@H]1[C@@H](NC(=O)c2ccc(C)cc2)CC[C@@]23CCCN2C(=O)CCC[C@@H]13	-2	-2	/	/	/
CC1=NN(C(=O)c2ccc(Cn3nc(C)c([N+](=O)[O-])c3C)o2)C(O)(C(F)(F)F)C1 (stereo unspecified)	-3	-3	5	11	/
CCN(C)C1CN(Cc2cn(Cc3ccccc3)nn2)S(=O)(=O)C1 (stereo unspecified)	1	3	-12	/	/
OCC[C@H]1C[C@@H](O)[C@H](O)[C@@]2(CCc3ccccc3O2)O1	-1	1	-10	0	/
O=[N+]([O-])c1ccc(CSc2ccc(S(=O)(=O)N3CCOCC3)cn2)cc1	4	-5	53*	-7	55*
CN1CCN(c2ccc([N+](=O)[O-])cc2/C=N/NC(=O)c2ccc(F)cc2)CC1	0	4	52*	31	51*
CC1=CC=CC2=NC(=O)CC(C)(C(=O)N(CC(=O)NC3CCCC3)c3ccc(F)cc3)N12 (stereo unspecified)	-75	-114	-3	0	/
Cc1cc(C)c2[nH]c(=O)c(CN(Cc3cccs3)C(=S)NCc3ccco3)cc2c1	-6	-8	62*	-12	27
Cc1ccc(CNC(=O)c2ccc(N3CCC4(CC3)CC(c3ccccc3)=NO4)c(NC(=O)c3ccco3)c2)cc1	-2	-1	64*	2	13
CCOC(=O)c1c(NC(C)=O)sc2c1CCC(C=NCCCN(CC)CC)=C2Sc1ccccc1	/	/	56*	-17	38
COC(=O)[C@@]12C[C@@H](CC(=O)NCc3cccs3)C(=O)N(Cc3cccc4ccccc34)C1=CCC(C)(C)C2	5	6	/	/	/
O=C(N/N=C/c1ccc(N2CCOCC2)s1)c1ccc(O)cc1	-103	-129	-5	0	/
O=C1[C@@H]2[C@@H](CN3CN(c4ccccc4)N=C(c4ccccc4)[C@@]23c2ccccc2)C(=O)N1c1ccccc1	-237	-259	57*	1	15
Cc1ccc(NC(=S)N(Cc2cccs2)Cc2cc3cc(C)ccc3[nH]c2=O)cc1	2	0	72*	3	29
COc1ccc(N2C(=O)N3[C@H](c4ccc(Cl)cc4)[C@@H]4C(=O)N(C5CCCCC5)C(=O)[C@@H]4[C@]3(Cc3ccc(Cl)cc3)C2=O)cc1	4	3	88*	2	29
CCC1(CC)NC(=O)N(CC(=O)N2CCN(S(=O)(=O)c3cccc(F)c3)CC2)C1=O	2	-3	-2	6	/
O=C(Nc1ccccc1)c1cc(C2CCCN(C(=O)CCc3ccccc3)C2)on1 (stereo unspecified)	6	10	1	0	/
Cc1cc([N+](=O)[O-])nn1CCCC(=O)Nc1cc(Oc2ccccc2)cc([N+](=O)[O-])c1	5	3	36	3	/
SMILES	PLCg1 inh	PLCb3 inh	FAS-TE inh	Cardio protect	FAS-TE conf
COc1cc(NC(=O)c2cccs2)cc(OC)c1	2	-5	-6	-7	/
O=C(COc1ccccc1)Nc1nc(-c2ccc(S(=O)(=O)N3CCOCC3)cc2)cs1	-29	-37	86*	0	58*
CC(=O)c1cccc(N(C(=O)c2csnn2)C(C(=O)NC2CCCC2)c2ccccc2)c1 (stereo unspecified)	4	0	-2	4	/
COC(=O)[C@H](CC(C)C)N(Cc1cn(CC2CCCCC2)nn1)S(=O)(=O)c1ccc(F)cc1Br	6	2	/	/	/
COc1ccc(-c2oc(=O)c3cc(OC)c(OC)cc3c2C#CCCCO)cc1	-34	-34	-4	39	/
CC(C)(CNC(=O)c1ccc([N+](=O)[O-])c(Cl)c1)CNC(=O)c1ccc([N+](=O)[O-])c(Cl)c1	0	0	56*	-32	63*
CCOc1ccc(N(CC(=O)N/N=C/c2ccccn2)S(=O)(=O)c2ccc(Cl)cc2)cc1	3	-1	61*	56*	66*
COC(=O)C1CN(Cc2cn(Cc3ccc(Cl)cc3)nn2)CCS(=O)(=O)N1Cc1ccc(Cl)cc1 (stereo unspecified)	1	0	/	/	/
